# In PubChem BioAssay (EPA / NIEHS):
# Results filed as inconclusive are left out. Active and inactive are the calls of the source. The calls were made as follows, unless noted: active = hit-call score of the fitted dose curve at least 0.9, where 1 is the maximum; inconclusive = response in the unintended direction; inactive = score below 0.9.
# Assays:
# [1] = target: human RAR-related Orphan Receptor beta (RORb), RORB (gene 6096) (UniProt Q92753); assay: ATG_RORb_TRANS: Attagene TRANS-FACTORIAL HepG2 Assay for human RAR-related Orphan Receptor beta (RORb) (AID 2283010)
# Summary of the method: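 HepG2 cells were transiently transfected with multiplexed GAL4-UAS reporter units expressing chimeric nuclear receptor–GAL4 proteins, then dosed for 24 h. Reporter mRNA was quantified by RT-PCR with fluorescent labelling and capillary electrophoresis; gain of signal was fitted relative to DMSO.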
# [2] = target: human RAR-related Orphan Receptor gamma (RORg), RORC (gene 6097) (UniProt P51449); assay: ATG_RORg_TRANS: Attagene TRANS-FACTORIAL HepG2 Assay for human RAR-related Orphan Receptor gamma (RORg) (AID 2283011)
# Summary of the method: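 Reporter transcripts from a transfected RORg-GAL4 chimera in HepG2 cells were quantified 24 h after dosing by RT-PCR, 6-FAM labelling, HpaI digestion and capillary electrophoresis; increases over DMSO baseline were fitted.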
# [3] = target: Retinoic acid receptor RXR-alpha (Homo sapiens) (UniProt P19793); assay: ATG_RXRa_TRANS: Attagene TRANS-FACTORIAL HepG2 Assay for human Retinoid X Receptor alpha (RXRa) (AID 2283012)
# Summary of the method: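 HepG2 cells transiently transfected with multiplexed GAL4-UAS reporter units and chimeric NR-GAL4 fusions, dosed 24 h. Reporter mRNA measured by RT-PCR, FAM labelling, HpaI digestion and capillary electrophoresis; gain-of-signal fitted relative to DMSO baseline.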
# [4] = target: human Retinoid X Receptor beta (RXRb), RXRB (gene 6257) (UniProt P28702); assay: ATG_RXRb_TRANS: Attagene TRANS-FACTORIAL HepG2 Assay for human Retinoid X Receptor beta (RXRb) (AID 2283013)
# Summary of the method: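 HepG2 cells transiently transfected with multiplexed reporter units driven by GAL4-UAS and exogenous chimeric NR-Gal4 proteins; treated 24 h. Reporter mRNA measured by RT-PCR, 6-FAM labelling and capillary electrophoresis; gain-of-signal fitted versus DMSO baseline.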
# [5] = target: human Thyroid Receptor alpha (THRa1), THRA (gene 7067) (UniProt P10827); assay: ATG_THRa1_TRANS: Attagene TRANS-FACTORIAL HepG2 Assay for human Thyroid Receptor alpha (THRa1) (AID 2283014)
# Summary of the method: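 Transcripts from GAL4-UAS-driven reporters, measured after 24 h compound exposure by RT-PCR plus capillary electrophoresis of 6-FAM-labeled fragments, were fitted for gain of signal relative to DMSO. Cells: transiently transfected HepG2 expressing NR-Gal4 chimeras.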
# [6] = read-out: E-selectin (Homo sapiens) (UniProt P16581); assay: BSK_3C_Eselectin: BioMAP Diversity Plus: 3C Assay for Eselectin Biomarker Activity (AID 2283015; active = hit-call score of the fitted dose curve at least 0.9, where 1 is the maximum; inactive = score below 0.9;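 as to outcome: cell surface E-selectin protein quantified by ELISA 24 h after dosing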); details: primary human endothelial cells (HUVEC); actives raise or lower the signal
# Summary of the method: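 E-selectin ELISA readout, fitted bidirectionally relative to DMSO, taken 24 h post-dosing in HUVEC cultures of the 3C system. Overt cytotoxicity tracked with sulforhodamine B staining of parallel wells.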
# [7] = read-out: Interleukin-1 alpha (IL1a), IL1A (gene 3552); assay: BSK_BE3C_IL1a: BioMAP Diversity Plus: BE3C Assay for Interleukin-1 alpha (IL1a) Biomarker Activity (AID 2283016; active = hit-call score of the fitted dose curve at least 0.9, where 1 is the maximum; inactive = score below 0.9); details: primary human bronchial epithelial cells; actives raise or lower the signal
# Summary of the method: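 Human primary bronchial epithelial cells (BE3C system) were dosed with compound and IL-1a measured by ELISA 24 h later. Activity was fitted bidirectionally against DMSO baseline; cytotoxicity was tracked in parallel cultures by SRB total-protein staining.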
# [8] = read-out: Monocyte Chemoattractant Protein-1 (MCP1), CCL2 (gene 6347); assay: BSK_3C_MCP1: BioMAP Diversity Plus: 3C Assay for Monocyte Chemoattractant Protein-1 (MCP1) Biomarker Activity (AID 2283017; active = hit-call score of the fitted dose curve at least 0.9, where 1 is the maximum; inactive = score below 0.9); details: primary human endothelial cells (HUVEC); actives raise or lower the signal
# Summary of the method: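 MCP-1 was measured by ELISA 24 h after dosing in primary HUVEC 3C cultures and fitted in both directions relative to DMSO; cytotoxicity was checked by SRB total-protein staining in parallel wells.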
# [9] = read-out: Human Leukocyte Antigen - DR isotype (HLADR), HLA-DRA (gene 3122); assay: BSK_3C_HLADR: BioMAP Diversity Plus: 3C Assay for Human Leukocyte Antigen - DR isotype (HLADR) Biomarker Activity (AID 2283019; active = hit-call score of the fitted dose curve at least 0.9, where 1 is the maximum; inactive = score below 0.9;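 as to outcome: ELISA of cell-surface HLA-DR on HUVEC 24 h after dosing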); details: primary human endothelial cells (HUVEC); actives raise or lower the signal
# Summary of the method: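 Bidirectional fitting against DMSO was applied to the HLA-DR ELISA signal from human umbilical vein endothelial cells, 24 h post-dose. Cytotoxicity came from parallel SRB total-protein staining; 3C proliferation was counted by SRB at 48 h.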
# [10] = read-out: Monocyte Chemoattractant Protein-1 (MCP1), CCL2 (gene 6347); assay: BSK_4H_MCP1: BioMAP Diversity Plus: 4H Assay for Monocyte Chemoattractant Protein-1 (MCP1) Biomarker Activity (AID 2283018; active = hit-call score of the fitted dose curve at least 0.9, where 1 is the maximum; inactive = score below 0.9); details: primary human endothelial cells (HUVEC); actives raise or lower the signal
# Summary of the method: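 Human umbilical vein endothelial cells (4H system) dosed with chemical; MCP-1 measured by ELISA 24 h after dosing. Bidirectional curve fitting against DMSO negative control as baseline; parallel SRB total-protein staining tracks overt cytotoxicity.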
# Sequence of human RAR-related Orphan Receptor gamma (RORg), RORC (gene 6097) (P51449 whole entry, looked up, the tested form may be a part): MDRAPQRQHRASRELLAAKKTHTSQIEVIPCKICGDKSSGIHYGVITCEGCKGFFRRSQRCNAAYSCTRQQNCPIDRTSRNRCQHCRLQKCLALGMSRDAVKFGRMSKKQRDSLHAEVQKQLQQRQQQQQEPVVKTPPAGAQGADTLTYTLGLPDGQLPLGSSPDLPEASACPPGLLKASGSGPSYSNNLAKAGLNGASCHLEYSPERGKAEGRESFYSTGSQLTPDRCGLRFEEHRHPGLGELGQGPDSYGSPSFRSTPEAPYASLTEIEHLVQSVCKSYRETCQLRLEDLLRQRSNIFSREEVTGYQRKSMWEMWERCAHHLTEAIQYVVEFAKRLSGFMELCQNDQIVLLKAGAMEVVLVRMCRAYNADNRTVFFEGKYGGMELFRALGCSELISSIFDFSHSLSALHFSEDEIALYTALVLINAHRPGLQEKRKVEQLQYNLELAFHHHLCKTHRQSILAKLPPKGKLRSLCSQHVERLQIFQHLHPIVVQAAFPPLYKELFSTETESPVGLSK
# Sequence of human Thyroid Receptor alpha (THRa1), THRA (gene 7067) (P10827 whole entry, looked up, the tested form may be a part): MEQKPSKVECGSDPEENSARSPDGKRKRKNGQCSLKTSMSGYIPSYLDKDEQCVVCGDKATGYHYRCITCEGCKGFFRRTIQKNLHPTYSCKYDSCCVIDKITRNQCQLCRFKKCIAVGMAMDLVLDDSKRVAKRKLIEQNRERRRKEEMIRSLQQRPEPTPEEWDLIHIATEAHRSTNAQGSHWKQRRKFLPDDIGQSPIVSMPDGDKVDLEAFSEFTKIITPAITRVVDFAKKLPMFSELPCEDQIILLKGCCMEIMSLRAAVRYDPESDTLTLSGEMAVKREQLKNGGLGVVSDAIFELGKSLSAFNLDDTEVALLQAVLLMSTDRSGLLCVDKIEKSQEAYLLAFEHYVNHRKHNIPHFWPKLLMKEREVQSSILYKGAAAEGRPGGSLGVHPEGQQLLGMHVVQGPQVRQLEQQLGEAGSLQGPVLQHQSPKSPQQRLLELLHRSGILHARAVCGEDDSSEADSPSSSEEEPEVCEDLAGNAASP
# Sequence of human Retinoid X Receptor beta (RXRb), RXRB (gene 6257) (P28702 whole entry, looked up, the tested form may be a part): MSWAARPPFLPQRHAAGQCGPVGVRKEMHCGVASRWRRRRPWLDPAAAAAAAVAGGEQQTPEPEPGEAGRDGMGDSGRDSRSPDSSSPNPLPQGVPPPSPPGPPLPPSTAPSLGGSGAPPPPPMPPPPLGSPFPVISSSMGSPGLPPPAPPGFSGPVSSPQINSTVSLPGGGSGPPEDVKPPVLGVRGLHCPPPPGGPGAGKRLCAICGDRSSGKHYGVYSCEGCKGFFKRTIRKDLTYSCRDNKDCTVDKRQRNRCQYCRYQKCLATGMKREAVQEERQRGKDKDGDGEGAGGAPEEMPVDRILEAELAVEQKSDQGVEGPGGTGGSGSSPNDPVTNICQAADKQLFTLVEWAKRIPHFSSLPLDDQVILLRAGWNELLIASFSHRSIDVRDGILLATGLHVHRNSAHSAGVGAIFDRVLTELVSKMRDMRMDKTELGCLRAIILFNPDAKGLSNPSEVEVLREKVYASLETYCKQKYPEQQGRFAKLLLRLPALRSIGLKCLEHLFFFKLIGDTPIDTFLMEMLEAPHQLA
# Sequence of Retinoic acid receptor RXR-alpha (Homo sapiens) (P19793 whole entry, looked up, the tested form may be a part): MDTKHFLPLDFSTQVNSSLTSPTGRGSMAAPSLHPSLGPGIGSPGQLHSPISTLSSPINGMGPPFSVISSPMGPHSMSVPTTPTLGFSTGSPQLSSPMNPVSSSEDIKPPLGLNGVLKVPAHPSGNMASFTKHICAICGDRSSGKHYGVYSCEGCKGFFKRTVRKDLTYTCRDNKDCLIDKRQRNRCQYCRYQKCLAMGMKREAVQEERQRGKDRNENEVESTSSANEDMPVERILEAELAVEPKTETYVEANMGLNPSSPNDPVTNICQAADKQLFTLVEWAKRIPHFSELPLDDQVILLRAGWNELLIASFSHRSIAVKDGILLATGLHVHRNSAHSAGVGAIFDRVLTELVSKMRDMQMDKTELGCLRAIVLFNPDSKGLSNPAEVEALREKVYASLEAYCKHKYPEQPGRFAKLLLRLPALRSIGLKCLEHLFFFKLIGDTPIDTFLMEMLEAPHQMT
# Sequence of human RAR-related Orphan Receptor beta (RORb), RORB (gene 6096) (Q92753 whole entry, looked up, the tested form may be a part): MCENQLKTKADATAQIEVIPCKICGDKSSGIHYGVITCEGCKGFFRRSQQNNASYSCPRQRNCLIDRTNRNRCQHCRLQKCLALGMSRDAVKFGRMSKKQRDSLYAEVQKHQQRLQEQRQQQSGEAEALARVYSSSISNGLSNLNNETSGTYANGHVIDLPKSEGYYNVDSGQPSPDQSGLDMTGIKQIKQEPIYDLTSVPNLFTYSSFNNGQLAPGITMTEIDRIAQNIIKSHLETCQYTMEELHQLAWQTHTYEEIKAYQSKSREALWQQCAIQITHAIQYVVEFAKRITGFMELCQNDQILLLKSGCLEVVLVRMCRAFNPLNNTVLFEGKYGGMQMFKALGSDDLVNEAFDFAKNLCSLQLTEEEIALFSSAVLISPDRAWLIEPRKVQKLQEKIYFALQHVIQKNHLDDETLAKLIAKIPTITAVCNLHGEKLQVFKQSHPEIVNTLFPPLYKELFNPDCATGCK
# Sequence of E-selectin (Homo sapiens) (P16581 whole entry, looked up): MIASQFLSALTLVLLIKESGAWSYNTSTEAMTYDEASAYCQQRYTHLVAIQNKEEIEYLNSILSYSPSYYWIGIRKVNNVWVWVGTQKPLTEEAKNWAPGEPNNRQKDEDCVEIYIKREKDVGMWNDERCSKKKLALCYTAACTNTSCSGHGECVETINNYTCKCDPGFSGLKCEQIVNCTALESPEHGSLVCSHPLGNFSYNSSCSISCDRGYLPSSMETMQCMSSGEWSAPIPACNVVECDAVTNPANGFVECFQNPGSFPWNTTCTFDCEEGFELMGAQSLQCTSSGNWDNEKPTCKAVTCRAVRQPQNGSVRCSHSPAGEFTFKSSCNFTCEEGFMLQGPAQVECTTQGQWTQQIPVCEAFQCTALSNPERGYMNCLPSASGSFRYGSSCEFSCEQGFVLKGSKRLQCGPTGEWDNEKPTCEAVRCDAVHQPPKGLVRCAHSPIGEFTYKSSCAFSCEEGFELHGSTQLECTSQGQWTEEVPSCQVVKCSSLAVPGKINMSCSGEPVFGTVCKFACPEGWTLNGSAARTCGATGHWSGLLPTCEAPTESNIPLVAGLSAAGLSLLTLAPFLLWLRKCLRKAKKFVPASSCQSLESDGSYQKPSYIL
smiles,measurement,setting,value
Cn1cccc1,outcome,[1],inactive
same,outcome,[2],inactive
same,outcome,[3],inactive
same,outcome,[4],inactive
CCC1COC(=O)O1 (stereo not drawn),outcome,[1],inactive
same,outcome,[2],inactive
same,outcome,[3],inactive
same,AC50,[4],70.1 µM (active)
CCCCOCCOC(=O)COc1ccc(Cl)cc1Cl,outcome,[1],inactive
same,outcome,[2],inactive
C=CC(=O)OCCCCCCCCCC,outcome,[1],inactive
same,outcome,[2],inactive
same,outcome,[3],inactive
same,outcome,[4],inactive
same,outcome,[5],inactive
CCCCCCCCCCCCCc1ccccc1,outcome,[1],inactive
same,outcome,[2],inactive
same,outcome,[3],inactive
same,outcome,[4],inactive
same,outcome,[5],inactive
CCCc1ccc(O)c(OC)c1,outcome,[1],inactive
same,outcome,[2],inactive
same,outcome,[3],inactive
same,outcome,[4],inactive
C=Cc1ccc(OC(C)=O)cc1,outcome,[1],inactive
same,outcome,[2],inactive
same,outcome,[3],inactive
same,outcome,[4],inactive
same,outcome,[5],inactive
CC(C)CO,outcome,[1],inactive
CC(C)(C)C1CCC(=O)CC1,outcome,[1],inactive
same,outcome,[2],inactive
same,outcome,[3],inactive
same,outcome,[4],inactive
CC1OC(=O)C(C)OC1=O (stereo not drawn),outcome,[1],inactive
CC(=O)OC1CCCCC1,outcome,[1],inactive
same,outcome,[2],inactive
same,outcome,[3],inactive
CC(=O)c1ccc(S(=O)(=O)NC(=O)NC2CCCCC2)cc1,outcome,[1],inactive
same,outcome,[2],inactive
CC(CC(C)C)=NO,outcome,[1],inactive
same,outcome,[2],inactive
same,outcome,[3],inactive
CC(=O)OC1CCCCC1C(C)(C)C (stereo not drawn),outcome,[1],inactive
same,outcome,[2],inactive
same,outcome,[3],inactive
same,AC50,[4],58.9 µM (active)
same,outcome,[5],inactive
CC1=CC(C)C(C=O)CC1 (stereo not drawn),outcome,[1],inactive
same,outcome,[2],inactive
same,outcome,[3],inactive
same,outcome,[4],inactive
C=C(C)C(=O)OCCCCCCCCCCCC,outcome,[1],inactive
same,outcome,[2],inactive
same,outcome,[3],inactive
same,AC50,[4],67.8 µM (active)
same,outcome,[5],inactive
same,outcome,[6],inactive
same,outcome,[7],inactive
same,outcome,[8],inactive
same,outcome,[9],inactive
Cc1ccc(C)c(OCCCC(C)(C)C(=O)O)c1,outcome,[1],inactive
same,outcome,[2],inactive
same,outcome,[3],inactive
same,outcome,[4],inactive
CC(C)(C)N,outcome,[1],inactive
same,outcome,[2],inactive
same,outcome,[3],inactive
same,outcome,[4],inactive
Nc1nc(N)nc(-c2ccccc2)n1,outcome,[1],inactive
same,outcome,[2],inactive
same,outcome,[3],inactive
same,outcome,[4],inactive
same,outcome,[5],inactive
same,outcome,[6],inactive
same,outcome,[7],inactive
same,outcome,[10],inactive
same,outcome,[9],inactive
Cc1c(C(=O)c2c[nH]n(C)c2=O)ccc(S(C)(=O)=O)c1C1=NOCC1,outcome,[1],inactive
Oc1ccc(/C=C/c2cc(O)cc(O)c2)cc1,outcome,[1],inactive
same,outcome,[2],inactive
same,outcome,[3],inactive
same,outcome,[4],inactive
same,outcome,[5],inactive
same,outcome,[6],inactive
same,AC50,[7],10.1 µM (active)
same,AC50,[9],20 µM (active)
CC(C)C(=O)OCCOc1ccccc1,outcome,[1],inactive
same,outcome,[2],inactive
NNS(=O)(=O)c1ccc(Oc2ccc(S(=O)(=O)NN)cc2)cc1,outcome,[1],inactive
CCC(=O)C1CC(C(C)C)CC=C1C (stereo not drawn),outcome,[1],inactive
same,outcome,[2],inactive
same,outcome,[3],inactive
CCC(C)C(=O)OC (stereo not drawn),outcome,[1],inactive
same,outcome,[2],inactive
same,outcome,[3],inactive
same,outcome,[4],inactive
Nc1ccc(O)c([N+](=O)[O-])c1,outcome,[1],inactive
same,outcome,[2],inactive
same,outcome,[3],inactive
same,outcome,[4],inactive
same,outcome,[5],inactive
O=C(C=Cc1ccccc1)OCCc1ccccc1,outcome,[1],inactive
same,outcome,[2],inactive
same,outcome,[3],inactive
same,outcome,[4],inactive
same,outcome,[5],inactive
N=C1C=CC(=C(c2ccc(N)cc2)c2ccc(N)cc2)C=C1,outcome,[1],inactive
same,outcome,[2],inactive
same,outcome,[3],inactive
Cc1ccccc1CCO,outcome,[1],inactive
same,outcome,[2],inactive
same,outcome,[3],inactive
same,outcome,[4],inactive
CCCCC(=O)O,outcome,[1],inactive
same,outcome,[2],inactive
C=CCCCCCCCCC=O,outcome,[1],inactive
same,outcome,[2],inactive
same,outcome,[3],inactive
same,AC50,[4],105 µM (active)
same,outcome,[6],inactive
same,outcome,[7],inactive
same,outcome,[8],inactive
same,outcome,[10],inactive
same,outcome,[9],inactive
CCCCC(CC)COC(=O)/C=C/c1ccc(OC)cc1 (stereo not drawn),outcome,[1],inactive
same,outcome,[2],inactive
same,outcome,[3],inactive
same,outcome,[4],inactive
same,outcome,[5],inactive
CCCSSCCC,outcome,[1],inactive
same,outcome,[2],inactive
same,outcome,[3],inactive
CC(C)OC(=O)c1ccccc1,outcome,[1],inactive
same,outcome,[2],inactive
same,outcome,[3],inactive
CC(C)(CO)C(O)C(=O)NCCCO (stereo not drawn),outcome,[1],inactive
same,outcome,[2],inactive
same,outcome,[3],inactive
CC1=C(O)C(=O)C(C)O1 (stereo not drawn),outcome,[1],inactive
same,outcome,[2],inactive
same,outcome,[3],inactive
same,outcome,[4],inactive
CC(C)C(=O)OCCc1ccccc1,outcome,[1],inactive
same,outcome,[2],inactive
same,outcome,[5],inactive
same,outcome,[6],inactive
same,outcome,[7],inactive
same,outcome,[8],inactive
same,outcome,[10],inactive
same,outcome,[9],inactive
CN(C)c1ccc2nc3ccc(=[N+](C)C)cc-3sc2c1,outcome,[1],inactive
same,outcome,[2],inactive
same,outcome,[3],inactive
same,outcome,[5],inactive
Nc1ccc(C(=O)O)cc1,outcome,[1],inactive
same,outcome,[2],inactive
same,outcome,[6],inactive
same,outcome,[7],inactive
same,outcome,[8],inactive
same,outcome,[9],inactive
O=C(O)C(F)(F)C(F)(F)C(F)(F)C(F)(F)C(=O)O,outcome,[1],inactive
same,outcome,[2],inactive
same,outcome,[3],inactive
same,outcome,[6],inactive
same,outcome,[7],inactive
same,outcome,[10],inactive
same,outcome,[9],inactive
CC1(C)C(=O)N(CO)C(=O)N1CO,outcome,[1],inactive
same,outcome,[2],inactive
same,outcome,[3],inactive
same,outcome,[5],inactive
CCCCCCCCCCCC(C)=O,outcome,[1],inactive
same,outcome,[2],inactive
same,outcome,[3],inactive
same,AC50,[4],25.9 µM (active)
same,AC50,[6],33.7 µM (active)
same,AC50,[7],20 µM (active)
same,AC50,[9],32.5 µM (active)
C=CC(=O)OCC(C)OCC(C)OCC(C)OC(=O)C=C (stereo not drawn),outcome,[1],inactive
same,outcome,[2],inactive
same,outcome,[3],inactive
same,outcome,[5],inactive
same,AC50,[6],11 µM (active)
same,AC50,[7],21.5 µM (active)
same,AC50,[9],8.55 µM (active)
CC(C)[N+](C)(CCOC(=O)C1c2ccccc2Oc2ccccc21)C(C)C,outcome,[1],inactive
same,outcome,[2],inactive
same,outcome,[5],inactive
same,outcome,[6],inactive
same,outcome,[7],inactive
same,outcome,[10],inactive
same,outcome,[9],inactive
